PubChem BioAssay AID485270 (The Scripps Research Institute Molecular Screening Center, 2010)
Screen size: about 330,000 compounds; about 5,800 (1.8%) were called active. Cut-off read from the data, not from the text of the source: active = inhibition mostly above about 38% (no sharp cut-off); inactive = mostly below about 40%. Many of the other results were omitted from the sample, so actives are more common in it than they were.

What follows are molecules tested against Orexin/Hypocretin receptor type 1 (Homo sapiens) (UniProt O43613) (assay: antagonists of human orexin 1 receptor (OX1R) (AID 485270;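 note: 0% = agonist challenge alone and 100% = reference antagonist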)). Settings: OX1R-expressing cells, FRET antagonist read-out; at 6.6 µM; stronger effect = higher value.
Sequence of Orexin/Hypocretin receptor type 1 (Homo sapiens) (O43613 whole entry, looked up): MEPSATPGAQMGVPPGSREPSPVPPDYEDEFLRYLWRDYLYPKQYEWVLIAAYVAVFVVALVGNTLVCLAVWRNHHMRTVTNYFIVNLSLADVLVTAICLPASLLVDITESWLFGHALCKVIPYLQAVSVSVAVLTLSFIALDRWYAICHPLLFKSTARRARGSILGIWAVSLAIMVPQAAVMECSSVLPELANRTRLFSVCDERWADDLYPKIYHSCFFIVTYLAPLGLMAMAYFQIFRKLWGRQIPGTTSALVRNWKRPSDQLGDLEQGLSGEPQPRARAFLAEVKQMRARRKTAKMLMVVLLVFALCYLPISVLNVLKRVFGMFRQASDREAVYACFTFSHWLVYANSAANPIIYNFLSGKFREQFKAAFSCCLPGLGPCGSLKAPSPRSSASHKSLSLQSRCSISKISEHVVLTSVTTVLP

inhibition, inactive:
O=C(Nc1cc(S(=O)(=O)N2CCOCC2)ccc1N1CCOCC1)c1c(F)cccc1Cl 8.73%
O=C(CN1C(=O)/C(=C\c2ccc(C(F)(F)F)cc2)Sc2ccccc21)NCc1ccco1 38.3%
CN(C(=O)c1cccc(NC(=O)Cc2ccc([N+](=O)[O-])cc2)c1)C1CCC1 2.95%
CC(CNC(=O)Cn1cnc2c(OCc3ccccc3)ncnc21)c1ccccc1 (stereo unspecified) 3.56%
O=C(NNC(=O)C1CCCC1)c1ccc(F)cc1 7.91%
COc1cc(C(=O)OCc2cc(=O)n3ccsc3n2)ccc1OC(C)C 8.65%
COc1ccc(NC(=O)C2CCCN(S(=O)(=O)c3cccc4cccnc34)C2)cc1 (stereo unspecified) 4.36%
O=C1CN(C(=O)COC(=O)/C=C/c2ccc(F)cc2)c2ccccc2N1 6.47%
CCNC(=O)N(CC)C[C@H]1N[C@@](CC)(C(=O)OC)[C@H]2C(=O)N(Cc3ccccc3)C(=O)[C@@H]12 -4.57%
O=C(N/N=C/c1ccc2c(c1)OCO2)C(=O)N1CCCC1 15%
COCc1ccc(C(=O)NC2CC(C)(C)Cc3c2cnn3-c2ccc(C)cc2)o1 (stereo unspecified) 34.1%
CC(=O)c1ccc(NC(=O)Nc2ccc([N+](=O)[O-])cc2C)cc1 26%
C/C(N)=C(/C#N)C(=O)COC(=O)c1cc(-c2cccc(Br)c2)nc2ccccc12 44.3%
COc1cc(/C=C2\Oc3ccc(C#Cc4ccc(O)cc4)cc3C2=O)cc(OC)c1 2.43%
CN1C(=O)/C(=N/OC(=O)c2ccccc2Br)c2ccccc21 14%
Cn1c(/C(C#N)=C2/CCCCCN2)nc2ccccc21 11.5%
O=C(Nc1cccc(S(=O)(=O)N2CCCCC2)c1)c1cncc(Br)c1 -0.59%
COc1ccc(CNc2nc(NCc3ccc(OC)cc3)c3ncn(C4CCCC4)c3n2)cc1 15.3%
Cc1cc(CO)nn1-c1ccc([N+](=O)[O-])cc1 46.5%
CCCN(C(=O)CSc1nnc(N)s1)c1c(N)n(Cc2ccccc2)c(=O)[nH]c1=O 2.18%
COC(=O)C1CCN(C(=O)COC(=O)c2cc(S(=O)(=O)N3CCOCC3)ccc2C)CC1 -3.08%
CN(C)C(=O)CCc1ccc2c3c([nH]c2c1)[C@]1(CCc2ccccc2)[C@@H](C(=O)N2CCCCC2)C[C@H](CC(=O)NCCC2=CCCCC2)C(=O)N1CC3 10.4%
COC(=O)c1sccc1NC(=O)COc1ccc(Cl)cc1 19.5%
O=C(COC(=O)c1cc[n+]([O-])cc1)Nc1ccc(Cl)c(C(F)(F)F)c1 8.49%
O=C(CN1C(=O)NC2(CCOc3ccccc32)C1=O)Nc1cccc([N+](=O)[O-])c1 (stereo unspecified) 7.29%
CC(O)CNCCOc1cccc(Oc2ccccc2)c1 (stereo unspecified) 3.22%
CC(=O)N1c2ccccc2N(Cc2ccc([N+](=O)[O-])cc2)C(=O)C1(C)C 15.5%
COC(=O)[C@]1(Cc2ccccc2)N[C@H](CN(C)S(=O)(=O)c2ccc(OC(F)(F)F)cc2)[C@@H]2C(=O)N(Cc3ccccc3)C(=O)[C@@H]21 5.26%
Cc1cc(C)nc(N/N=C/c2c(C)oc3ccccc23)n1 24.7%
Cc1ccc(CCNC(=O)C2CCN(S(=O)(=O)N3CCCC3)CC2)cc1 6.73%
CC1CCCCC1NCC(=O)Nc1ccccc1C(=O)Nc1ccccc1 (stereo unspecified) 7.92%
COc1ccc(CC(=O)N[C@@H](CCSC)c2nc3ccccc3[nH]2)cc1 33.1%
CCN(c1ccccc1)S(=O)(=O)c1ccc(C(=O)Nc2ccccc2OC)cc1 14%
Cc1cccc(NS(=O)(=O)c2ccc(C)c(C(N)=O)c2)c1 19.2%
CC1Sc2ccc(C(=O)NCc3ccccc3Cl)cc2NC1=O (stereo unspecified) 1.56%
O=C(COC(=O)CN1C(=O)C2CCCCC2C1=O)Nc1ccc(F)c(F)c1F (stereo unspecified) 0.98%
Cc1ccc(NC(=O)c2ccc(Cl)nc2)cc1S(=O)(=O)N1CCOCC1 5.02%
O=C(NCCN1C(=O)S/C(=C\c2cccnc2)C1=O)c1cccc(OC(F)F)c1 33.8%
CCOc1cccc(/C=C/c2ccc3ccccc3n2)c1OC(C)=O 58.1%
COc1cc(OC)cc(C(=O)NNC(=O)Cc2cccs2)c1 1.69%
Cc1cccc(C)c1Nc1nnc(SCC(=O)NCCCN2CCCC2=O)s1 5.99%
Cc1onc(-c2ccccc2Cl)c1C(=O)OCC(=O)c1ccccc1 21.4%
N#CCCN(C(=O)COC(=O)c1ccc2c(c1)OCCO2)c1ccccc1 11%
O=C(CCN1CCCCC1)N=Nc1c(O)[nH]c2ccccc12 22.5%
COc1ccc(CNC(=O)c2c(C)cc(=O)oc2C)cc1OC 8.87%
Cc1ccc(NC(=O)c2cc3ccccc3o2)cc1 4.2%
CC[C@@]1(C(=O)OC)N[C@H](CN(C)C(C)=O)[C@@H]2C(=O)N(C)C(=O)[C@@H]21 1.97%
CCOC(=O)c1c(C)nc2c(c1C)c(=O)oc1ccccc12 4%
CC(C)(C)OC(=O)C1=C(CO)CS[C@@H]2[C@H](NC(=O)Cc3ccccc3)C(=O)N12 17.7%
Cc1cccc(NC(=O)c2ccc3nsnc3c2)c1C 34.9%
COC(=O)Cn1c2ccc(C)cc2c2nc(C)sc21 11.6%
Cc1n[nH]c(=O)c2c(NC(=O)CSc3ccccc3F)oc(C)c12 15.6%
CC(=O)NC(Cc1c[nH]c2ccccc12)C(=O)O (stereo unspecified) 11.3%
Cc1cc(NC(=O)COc2ccccc2C#N)no1 4.54%
Cc1ccc2c(c1)c1ncn(CCC3=CCCCC3)c(=O)c1n2C 18.4%
O=C(Cc1c(F)cccc1Cl)Nc1ccc(-n2cnnn2)cc1 3.25%
Cc1ccsc1C(=O)NCCc1ccco1 7.13%
CCC(C)(C)NC(=O)C(c1ccccn1)N(C(=O)c1csnn1)c1ccccc1 (stereo unspecified) 6.1%
O=C(Nc1ccc2nc3n(c(=O)c2c1)CCCC3)c1ccc(Cl)nc1 4.47%
Cc1ccc(S(=O)(=O)N2CCN(C(=O)COC(=O)CNC(=O)c3ccc(C(C)(C)C)cc3)CC2)c(C)c1 1.85%
C#CCOCCOCCOCCNc1nc(N2CCN(C(=O)[C@H](CCCN=C(N)N)n3cc(C(N)[C@@H](C)CC)nn3)CC2)nc(N2CCN(C(=O)[C@H](CO)n3cc([C@@H](N)C(C)C)nn3)CC2)n1 (stereo partly specified) 1.49%
O=C(Cc1ccc2c(c1)CCCC2)Nc1ccccc1Cl 6.59%
CCOC(=O)C1=C(C)N(C[C@@H]2CC[C@@H](Cc3ccc(-c4ccccc4)cc3)O2)C(=O)NC1c1ccc([N+](=O)[O-])cc1 (stereo partly specified) 5.68%
Cc1noc(C)c1NC(=O)Nc1ccc2c(c1)C(=O)N([C@H](C)CO)C[C@H](C)[C@@H](CN(C)S(=O)(=O)c1cn(C)cn1)O2 0.36%
O=C(Nc1nnc(-c2ccccc2)o1)c1cccc(S(=O)(=O)N2CCOCC2)c1 13.1%
CC(C)n1cnc2c(NCc3ccccc3)cc(N[C@@H](CO)Cc3ccccc3)cc21 33.2%
O=C(Nc1cccc(S(=O)(=O)N2CCOCC2)c1)C12CC3CC(CC(C3)C1)C2 4.36%
Cc1c(/C=N/N2C(=O)C3C4C=CC(C4)C3C2=O)c2ccccc2n1C (stereo unspecified) 1.17%
CNc1ccc([N+](=O)[O-])cc1C(=O)O 17.5%

inhibition, active:
COc1ccc2oc(=O)c(C(=O)NCc3ccccn3)cc2c1 95.3%
O=C(Nc1ccc(Br)cn1)c1ccc([N+](=O)[O-])o1 64.5%
COc1cc2ccccc2cc1C(=O)Nc1ccc(N2CCOCC2)cc1 63.5%
Cc1c(C(=O)OCC(=O)N(CCC#N)c2ccccc2)oc2c1ccc1ccccc12 60.1%
O=C(/C=C/c1ccco1)Nc1cccc(-c2nc3ccccc3[nH]2)c1 86.8%
CSc1ccc(/C=N/NC(=O)c2cccc(Cl)c2)cc1 44.4%
NC(=S)N/N=C/c1ccc([N+](=O)[O-])cc1 50.9%
Cc1ccc(NC(=O)CN2CCC(C(N)=O)CC2)cc1[N+](=O)[O-] 50.4%
CCN(CC)c1ccc(C(=O)c2cnc(/N=C/N(C)C)s2)cc1 66.5%
CCN1C(=O)/C(=C2\SC(N3CCCCC3)=NC2=O)c2ccccc21 42.2%
Oc1ccc(N=Nc2nccs2)c(O)c1 58.9%
O=c1c2cc(-c3ccccc3)sc2nc2n1N=C(c1cccs1)CS2 49.2%
O=C(Oc1ccccc1C(=S)N1CCCCC1)c1cc([N+](=O)[O-])cc([N+](=O)[O-])c1 123%
Cc1cc(C(=O)NC2CCCc3c2cnn3-c2cccc(C)c2C)c(C)o1 (stereo unspecified) 81%
CCOC(=O)CSc1nnc(-c2ccc([N+](=O)[O-])cc2)o1 58.6%
CCCOc1ccc(Cc2c(Cl)nc(SC)nc2NC)cc1 48.2%
O=C(COC(=O)c1ccccn1)NNC(=O)c1ccc([N+](=O)[O-])cc1 57.2%
